Bioassay records (PubChem)
Rows were chosen to be rich in hits. Some 5.8% of all compounds tested hit in one or more screens of this group.
MCF10A rereplic = induces DNA re-replication in MCF 10a normal breast cells; 2.9% of 350,000 active; Potency, µM (doses to about 46.1 µM), hits mostly activators; MCF 10A DNA re-replication, Hoechst nuclear intensity, 48 h; also: nearly all actives have a fitted effect of over 50% in size
12-LOX inh = blocks human arachidonate 12S-lipoxygenase; P18054; 1.1% of 580,000 active; AID 1671190; purified 12hLO, xylenol orange hydroperoxide absorbance; Potency, µM (doses to about 108 µM), most hits filed as inhibitors
Target sequence (P18054 whole entry, looked up): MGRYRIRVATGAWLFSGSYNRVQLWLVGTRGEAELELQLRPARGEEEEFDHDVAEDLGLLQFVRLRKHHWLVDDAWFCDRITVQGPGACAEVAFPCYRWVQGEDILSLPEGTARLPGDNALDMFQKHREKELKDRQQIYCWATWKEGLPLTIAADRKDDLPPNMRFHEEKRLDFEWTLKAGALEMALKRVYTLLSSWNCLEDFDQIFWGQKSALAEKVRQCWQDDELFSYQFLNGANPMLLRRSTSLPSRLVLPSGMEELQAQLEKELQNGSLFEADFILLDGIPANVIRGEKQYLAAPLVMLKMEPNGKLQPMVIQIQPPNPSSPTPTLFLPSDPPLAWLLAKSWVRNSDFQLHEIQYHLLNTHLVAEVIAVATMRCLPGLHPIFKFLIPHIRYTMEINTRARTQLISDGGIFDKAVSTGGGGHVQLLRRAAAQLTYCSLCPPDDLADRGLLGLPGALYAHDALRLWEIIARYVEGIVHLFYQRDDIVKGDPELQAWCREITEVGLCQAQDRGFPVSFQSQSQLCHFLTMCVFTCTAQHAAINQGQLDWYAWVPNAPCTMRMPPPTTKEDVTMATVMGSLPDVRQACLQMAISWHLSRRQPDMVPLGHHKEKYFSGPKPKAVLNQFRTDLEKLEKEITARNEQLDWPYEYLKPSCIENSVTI
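Purified human 12hLO at 150 nM in 25 mM Hepes, 0.01% Triton X-100, pH 7.0, preincubated 15 min at room temperature with compound. Reaction started with 40 uM arachidonic acid, 30 min at room temperature. Hydroperoxide measured by Fe-xylenol orange, 573/405 nm absorbance ratio.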
KB-3-1 cytotox = kills parental KB-3-1 adenocarcinoma cells; KB-3-1 viability, CellTiter-Glo ATP luminescence, 72 h; Potency, µM (series often up to 46.1 µM), most hits filed as cytotoxic; 1.4% of 400,000 active; AID 1347075; also: nearly all actives have a fitted effect of over 60% in size
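Cytotoxicity in the drug-sensitive parental line KB-3-1 was scored as loss of CellTiter-Glo luminescence following 72 h incubation with compound. Values come from curve fitting of normalized concentration-response data.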
PINK1 modulator = PINK1 expression modulation. AID 624263. 0.2% of 410,000 active. PINK1 immunofluorescence, high-content cytometry, 24 h. Potency, µM (series often up to 76.6 µM), usual class: activators; active = well fitted activation curve with a large enough effect; inconclusive = small, poorly fitted or top-dose-only effect; cell line not stated here; also: nearly all actives have a fitted effect of over 65% in size
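A stable cell line was treated with compounds at 5 concentrations for 24 hours, with CCCP as control. PINK1 levels and mitochondrial localization were measured by immunofluorescence with mitochondrial, cell and nuclear markers after fixation, read by laser-scanning cytometry.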
SW480 rerep = DNA re-replication induction in SW480 cells | SW480 DNA re-replication, Hoechst DNA content imaging, 48 h | Potency, µM (highest dose often 46.1 µM), most hits filed as activators | 1.8% of 340,000 active | AID 624297; also: nearly all actives have a fitted effect of over 55% in size
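Cells (250 per well) received 23 nL compound or DMSO by pin tool and were kept 48 hr at 37 C, 5% CO2. Nuclei were then stained with Hoechst for 40 min and scanned for DNA content.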
KB-V1 MDR tox = KB-V1 MDR subline cytotoxicity. AID 1347076. Potency, µM (series often up to 46.1 µM), hits mostly cytotoxic. KB-V1 MDR cells viability, CellTiter-Glo, 72 h. 3.4% of 400,000 active; also: nearly all actives have a fitted effect of over 60% in size
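KB-V1 MDR subline cells in DMEM (phenol-red free, 10% FBS) exposed to compounds in qHTS concentration series for 72 h at 37 degrees C. Viability read by CellTiter-Glo luminescence; concentration-effect curves fitted after normalization and correction.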
Of the large screens only hits and unclear results are named; the others gave an inactive call. Unless noted, calls follow the shape of the dose curve; as a rule, active = well fitted curve in the direction sought with a large enough effect; inconclusive = small, poorly fitted or top-dose-only effect, or another doubt; inactive = no such curve, though single readings can be large; an effect the other way counts as inactive or inconclusive.

CC(=O)NC1=CC(=O)c2nonc2C1=O	KB-3-1 cytotox 5.2µM (no result: MCF10A rereplic, 12-LOX inh, SW480 rerep)
Nc1cccc2c1C(=O)N(CCOc1ccccc1F)C2=O	MCF10A rereplic 18µM, 12-LOX inh inconclusive, SW480 rerep inconclusive
Cc1ccc(S(=O)(=O)Nc2ccc(Br)cc2/C=N/n2cnnc2)cc1	12-LOX inh 45µM (no result: PINK1 modulator)
O=C(Nc1cccc(S(=O)(=O)Nc2ccccc2F)c1)c1ccc2ccccc2n1	12-LOX inh inconclusive
COc1ccccc1C(=O)Nc1ccnn1C1CCN(C/C=C/c2ccccc2)CC1	none
COc1ccccc1OCc1ccc(C(=O)N2N=C(C(F)F)CC2(O)C(F)F)o1 (stereo unspecified)	MCF10A rereplic inconclusive, KB-V1 MDR tox 16µM
COc1cc2ncnc(NCc3ccc(C)o3)c2cc1OC	none
COc1ccc(-n2nc(C)c([C@@H]3C=C[C@@H](NCc4cccc(Cl)c4)C3)c2C)cc1	none (no result: MCF10A rereplic, KB-3-1 cytotox, PINK1 modulator, SW480 rerep, KB-V1 MDR tox)
CN1CCc2c(sc3nc(SCC(N)=O)n(-c4ccccc4)c(=O)c23)C1	none
CCSc1ccccc1C(=O)N1CCN(Cc2ccc3c(c2)OCO3)CC1	KB-V1 MDR tox 18µM
CCc1cc2c(=O)c(-c3ccc4c(c3)OCCO4)coc2cc1OS(C)(=O)=O	KB-3-1 cytotox inconclusive, SW480 rerep 9.2µM, KB-V1 MDR tox inconclusive
c1ccc2c(c1)OCC(CNc1ncnc3sccc13)O2 (stereo unspecified)	KB-3-1 cytotox 1.6µM, KB-V1 MDR tox inconclusive
COc1cccc2[nH]c3c(N4CCCC(C)C4)ncnc3c12 (stereo unspecified)	KB-V1 MDR tox 6.5µM
CCOC(=O)c1ccc(NC(=O)NCCN2CCCCC2)cc1	MCF10A rereplic inconclusive, KB-3-1 cytotox 16.4µM
COc1ccc(-c2n[nH]c(C)c2-c2cnn(-c3ccccc3)c2)c(O)c1	MCF10A rereplic 21µM, SW480 rerep inconclusive, KB-V1 MDR tox inconclusive
COc1ccc(C(C)=O)cc1Cn1c(C)c(C(=O)NCc2cccc(C(F)(F)F)c2)sc1=O	KB-3-1 cytotox inconclusive, KB-V1 MDR tox 18.4µM (no result: MCF10A rereplic, SW480 rerep)
CCOC(=O)c1c(C)n(C)c2ccc(O)c(CN3CCN(C)CC3)c12	none
CC1CCN(c2ccc3c(c2)S(=O)(=O)c2ccccc2C3=O)CC1	MCF10A rereplic 18.4µM, SW480 rerep 23.1µM
CSc1ccc(-c2ccc3c(c2)C(=O)N2CCN(C(=O)CC(C)(C)C)C[C@@H]2C(=O)N3)cc1	none (no result: MCF10A rereplic, KB-3-1 cytotox, PINK1 modulator, SW480 rerep, KB-V1 MDR tox)
Cc1ccc(C(=O)Oc2cccc3c(OC(=O)c4cccc(C)c4)cccc23)cc1	none (no result: MCF10A rereplic, KB-3-1 cytotox, PINK1 modulator, SW480 rerep, KB-V1 MDR tox)
CC(C)c1ccccc1NS(=O)(=O)c1ccc(CCC(=O)O)cc1	none (no result: MCF10A rereplic, KB-3-1 cytotox, PINK1 modulator, SW480 rerep, KB-V1 MDR tox)
CNC(=S)N(Cc1ccco1)Cc1cc2cc(OC)ccc2[nH]c1=O	KB-V1 MDR tox inconclusive
Cc1cc(NC(=O)/C=C/c2ccc(Cl)cc2)no1	PINK1 modulator inconclusive, SW480 rerep 6.5µM
N#Cc1ccccc1COc1ccccc1	none (no result: MCF10A rereplic, KB-3-1 cytotox, PINK1 modulator, SW480 rerep, KB-V1 MDR tox)
Cc1cc(C(=O)N/N=C/c2ccc3c(c2)OCO3)c(C)o1	KB-V1 MDR tox inconclusive
Cc1cc(N)cc(C)c1-c1c(Br)cc(N)cc1Br	MCF10A rereplic inconclusive, 12-LOX inh inconclusive, KB-3-1 cytotox 13µM, SW480 rerep inconclusive, KB-V1 MDR tox 16µM
COc1ccccc1N1CCN([C@@H]2[C@H](O)[C@H](CO)O[C@@H]2CNC(C)C)CC1	12-LOX inh 20µM (no result: MCF10A rereplic, KB-3-1 cytotox, PINK1 modulator, SW480 rerep, KB-V1 MDR tox)
CCOC(=O)[C@]12CCCC=C1N(Cc1ccccc1)C(=O)[C@H](CC(=O)NCC13CC4CC(CC(C4)C1)C3)C2	KB-3-1 cytotox 18µM, KB-V1 MDR tox 21µM (no result: MCF10A rereplic, PINK1 modulator, SW480 rerep)
Cc1ccc(S(=O)(=O)NCC(=O)N(CC(=O)NC2CCCC2)CC2CCCO2)cc1 (stereo unspecified)	none
NNC(=O)CN1CCN(c2ncc(C(F)(F)F)cc2Cl)CC1	none
COc1ccc2[nH]c(=O)c(C(c3nnnn3C(C)(C)C)N(Cc3ccco3)CC3CCCO3)cc2c1 (stereo unspecified)	SW480 rerep 7.31µM
